Where “and” joins values, the source holds several entries; their conditions need not be identical. Identical values can stand only once. Some compounds were tested as several samples or in several runs, with calls that do not always agree. Calls of active or inactive are those of the source. Rule for the calls: active = hit-call score of the fitted dose curve at least 0.9, where 1 is the maximum; inactive = score below 0.9.
Experiments:
[1] = ATG_E_Box_CIS: Attagene CIS-FACTORIAL HepG2 Assay for human Enhancer Box (E-box) (AID 2282936); conditions: HepG2 E-box cis-reporter transcription, actives raise or lower the signal
Procedure, shortened: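 Measured 24 h post-dosing in HepG2 cells transfected with multiple cis-regulated reporter units, signal being reporter mRNA induction detected by fluorescent RT-PCR with capillary electrophoresis; gain or loss fitted against DMSO.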

[2] = ATG_M_61_CIS: Attagene CIS-FACTORIAL HepG2 Assay for M61 Transcription Factor (Internal Marker) (AID 2282937); conditions: HepG2 Attagene CIS-FACTORIAL M61 internal marker reporter; actives raise or lower the signal
Procedure, shortened: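 Transfect HepG2 with MRTUs; dose 24 h; isolate RNA; reverse-transcribe with DNase I treatment; PCR-amplify, FAM-label and cut with HpaI for 2 h at 37 C; resolve by CE. Bidirectional fitting against DMSO.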

[3] = ATG_EGR_CIS: Attagene CIS-FACTORIAL HepG2 Assay for human Early Growth Response 1 (EGR1) (AID 2282938); conditions: HepG2 Attagene CIS-FACTORIAL EGR reporter mRNA; actives raise or lower the signal
Procedure, shortened: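 After a 24 h treatment of transiently transfected HepG2 cells, total RNA was reverse-transcribed and reporter sequences PCR-amplified, labelled and run on capillary electrophoresis. Reporters sit under cis-regulatory promoters sensing endogenous factors.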

[4] = ATG_M_19_CIS: Attagene CIS-FACTORIAL HepG2 Assay for M19 Transcription Factor (Internal Marker) (AID 2282939); conditions: HepG2 Attagene CIS-FACTORIAL M19 internal marker reporter; actives raise or lower the signal
Procedure, shortened: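 Following a 24 h exposure, RNA from transfected HepG2 cells was reverse-transcribed, PCR-amplified with reporter-specific primers, end-labelled with 6-FAM and HpaI-digested before capillary separation. Values represent gain or loss versus DMSO.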

[5] = ATG_ERE_CIS: Attagene CIS-FACTORIAL HepG2 Assay for Estrogen Response Element (ERE) (AID 2282940); conditions: HepG2 ERE cis-reporter, Attagene RNA transcript; actives raise or lower the signal
Procedure, shortened: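 HepG2, transient cis-reporter units, 24 h exposure. RNA isolated, oligo(dT) RT, reporter-specific PCR, FAM extension, HpaI cut, CE detection. Gain/loss-of-signal vs DMSO.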

[6] = ATG_Ets_CIS: Attagene CIS-FACTORIAL HepG2 Assay for human Erythroblast Transformation Specific (ETS) (AID 2282941); conditions: HepG2 ETS cis-reporter transcription, actives raise or lower the signal
Procedure, shortened: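 Endogenous transcription factor activity read as reporter mRNA via RT-PCR and capillary electrophoresis, with gain or loss fitted bidirectionally against DMSO. Human HepG2 liver cells, transiently transfected CIS reporter constructs, 24 h exposure.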

[7] = molecular target: Hepatocyte nuclear factor 3-beta (Homo sapiens) (UniProt Q9Y261); assay: ATG_FoxA2_CIS: Attagene CIS-FACTORIAL HepG2 Assay for human Forkhead box A2 (FOXA2) (AID 2282942); conditions: HepG2 cis-reporter transcription factor activity, 24 h; actives raise or lower the signal
Procedure, shortened: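 24 h dosing of HepG2 bearing cis-reporter constructs; mRNA readout by RT-PCR/CE fluorescence; bidirectional fit, DMSO baseline.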

[8] = ATG_FoxO_CIS: Attagene CIS-FACTORIAL HepG2 Assay for human Forkhead box O (FoxO) (AID 2282943); conditions: HepG2 Attagene cis-reporter, FoxO element, mRNA; actives raise or lower the signal
Procedure, shortened: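 Values reflect reporter mRNA induction or loss in HepG2 cells 24 h post-dosing, fitted bidirectionally with DMSO as negative control and baseline. Detection used RT-PCR and fluorescence capillary electrophoresis.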

[9] = ATG_GATA_CIS: Attagene CIS-FACTORIAL HepG2 Assay for human GATA Binding Protein (AID 2282944); conditions: HepG2 GATA cis-element reporter, Attagene multiplex mRNA; actives raise or lower the signal
Procedure, shortened: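 DMSO serves as negative control and baseline for bidirectional fitting of reporter mRNA changes. HepG2 cells bearing transiently transfected cis-promoter reporters were exposed 24 h; transcripts detected via RT-PCR and capillary electrophoresis.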

[10] = ATG_GLI_CIS: Attagene CIS-FACTORIAL HepG2 Assay for human Zinc Finger Protein GLI1 (AID 2282945); conditions: HepG2, Attagene cis-factorial reporter mRNA, GLI element; actives raise or lower the signal
Procedure, shortened: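 HepG2 cells transiently transfected with cis-promoter multiplexed reporter units report endogenous transcription factor activity. After 24 h chemical exposure, reporter mRNA was quantified by RT-PCR, 6-FAM labelling, HpaI digestion and capillary electrophoresis, with bidirectional fitting against DMSO.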

[11] = molecular target: Bile acid receptor (Homo sapiens) (UniProt Q96RI1); assay: ATG_IR1_CIS: Attagene CIS-FACTORIAL HepG2 Assay for human Nuclear Receptor Subfamily 1 Group H Member 4 (NR1H4), IR1 submotif (AID 2282946); conditions: IR1 reporter transcription, actives raise or lower the signal
Procedure, shortened: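 Readout: reporter transcript levels by RT-PCR with fluorescent capillary electrophoresis, from HepG2 cells transiently transfected with multiplexed cis-regulated reporters and dosed 24 h. Gain- or loss-of-signal fitted versus DMSO negative control.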

[12] = ATG_GRE_CIS: Attagene CIS-FACTORIAL HepG2 Assay for human Glucocorticoid Response Elements (GRE) (AID 2282947); conditions: HepG2 GRE cis-reporter, Attagene multiplex mRNA; actives raise or lower the signal
Procedure, shortened: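 HepG2, transient cis-reporter transfection, 24 h. Reporter mRNA: RT-PCR then CE, fluorescence. Fit both directions vs DMSO.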

[13] = ATG_ISRE_CIS: Attagene CIS-FACTORIAL HepG2 Assay for human Interferon Regulatory Factor 1 (IRF1) binding to an Interferon-Stimulated Response Element (ISRE) (AID 2282948); conditions: HepG2 ISRE cis-reporter (Attagene), mRNA transcription readout; actives raise or lower the signal
Procedure, shortened: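 Endogenous transcription factor activity read as reporter transcript abundance via RT-PCR and capillary electrophoresis. HepG2 cells transiently transfected, 24 h chemical exposure. Gain or loss fitted against DMSO baseline.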

[14] = ATG_M_32_CIS: Attagene CIS-FACTORIAL HepG2 Assay for M32 Transcription Factor (Internal Marker) (AID 2282949); conditions: HepG2 Attagene cis-factorial M32 reporter, mRNA; actives raise or lower the signal;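 note: background control marker of the multiplexed CIS panel rather than a real target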
Procedure, shortened: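 Transient MRTU transfection of HepG2; 24 h compound treatment; TriZol RNA, oligo(dT) RT, reporter PCR, 6-FAM primer extension, HpaI cut, CE. Gain/loss of signal vs DMSO.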

[15] = ATG_M_06_CIS: Attagene CIS-FACTORIAL HepG2 Assay for M06 Transcription Factor (Internal Marker) (AID 2282950); conditions: HepG2 Attagene CIS-FACTORIAL M06 internal marker reporter; actives raise or lower the signal
Procedure, shortened: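 Fluorescence-labelled RT-PCR products from cis-promoter reporter units, cut with HpaI and resolved by capillary electrophoresis, give the signal. Cells are human HepG2, dosed for 24 h. Serves as background control, fitted relative to DMSO.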

[16] = molecular target: Hepatocyte nuclear factor 6 (Homo sapiens) (UniProt Q9UBC0); assay: ATG_HNF6_CIS: Attagene CIS-FACTORIAL HepG2 Assay for human Hepatocyte Nuclear Factor 6 (HNF6) (AID 2282952); conditions: HepG2 Attagene cis-factorial HNF6 reporter transcription; actives raise or lower the signal
Procedure, shortened: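 Readout: fluorescent reporter-transcript fragments resolved by capillary electrophoresis after RT-PCR, reflecting endogenous factor activity in transfected HepG2. Exposure 24 h. Gain or loss of signal fitted bidirectionally against DMSO.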

[17] = molecular target: Heat shock factor protein 1 (Homo sapiens) (UniProt Q00613); assay: ATG_HSE_CIS: Attagene CIS-FACTORIAL HepG2 Assay for human Heat Shock Transcription Factor 1 (HSE) (AID 2282953); conditions: HepG2 HSE cis-reporter, Attagene RNA transcription; actives raise or lower the signal
Procedure, shortened: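 After a 24 h incubation with test chemical, transfected HepG2 cells were harvested for RNA; reporter transcripts were measured by RT-PCR and capillary electrophoresis. Values reflect gain or loss of signal relative to DMSO.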

[18] = ATG_MRE_CIS: Attagene CIS-FACTORIAL HepG2 Assay for human Metal Responsive Element (MRE) (AID 2282954); conditions: HepG2 MRE cis-reporter transcription, Attagene multiplex; actives raise or lower the signal
Procedure, shortened: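 Readout: capillary electrophoresis of 6-FAM-labelled, HpaI-digested RT-PCR reporter products. System: HepG2 cells carrying transient multiplexed cis reporters, dosed 24 h. Analysis: bidirectional fit, DMSO baseline.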

[19] = ATG_PBREM_CIS: Attagene CIS-FACTORIAL HepG2 Assay for human Phenobarbital-responsive Enhancer Module (PBREM) (AID 2282955); conditions: HepG2 PBREM cis-reporter, Attagene multiplexed transcription; actives raise or lower the signal
Procedure, shortened: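 Measures endogenous factor action on a phenobarbital-responsive enhancer module. HepG2 transiently carrying cis reporters, 24 h treatment, mRNA read-out by RT-PCR plus capillary electrophoresis.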

[20] = molecular target: Hypoxia-inducible factor 1-alpha (Homo sapiens) (UniProt Q16665); assay: ATG_HIF1a_CIS: Attagene CIS-FACTORIAL HepG2 Assay for human Hypoxia Inducible Factor 1 (HIF1A) (AID 2282951); conditions: HepG2 Attagene cis-factorial HIF1a reporter transcription; actives raise or lower the signal
Procedure, shortened: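 After 24 h chemical exposure of reporter-transfected HepG2 cells, reporter cDNA was PCR-amplified, labelled by 6-FAM primer extension (2 min 95 C, 20 s 68 C, 10 min 72 C), HpaI-cut (2 h, 37 C) and analysed by CE.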

Measured: AC50

Hypoxia-inducible factor 1-alpha (Homo sapiens), sequence (Q16665 whole entry, looked up): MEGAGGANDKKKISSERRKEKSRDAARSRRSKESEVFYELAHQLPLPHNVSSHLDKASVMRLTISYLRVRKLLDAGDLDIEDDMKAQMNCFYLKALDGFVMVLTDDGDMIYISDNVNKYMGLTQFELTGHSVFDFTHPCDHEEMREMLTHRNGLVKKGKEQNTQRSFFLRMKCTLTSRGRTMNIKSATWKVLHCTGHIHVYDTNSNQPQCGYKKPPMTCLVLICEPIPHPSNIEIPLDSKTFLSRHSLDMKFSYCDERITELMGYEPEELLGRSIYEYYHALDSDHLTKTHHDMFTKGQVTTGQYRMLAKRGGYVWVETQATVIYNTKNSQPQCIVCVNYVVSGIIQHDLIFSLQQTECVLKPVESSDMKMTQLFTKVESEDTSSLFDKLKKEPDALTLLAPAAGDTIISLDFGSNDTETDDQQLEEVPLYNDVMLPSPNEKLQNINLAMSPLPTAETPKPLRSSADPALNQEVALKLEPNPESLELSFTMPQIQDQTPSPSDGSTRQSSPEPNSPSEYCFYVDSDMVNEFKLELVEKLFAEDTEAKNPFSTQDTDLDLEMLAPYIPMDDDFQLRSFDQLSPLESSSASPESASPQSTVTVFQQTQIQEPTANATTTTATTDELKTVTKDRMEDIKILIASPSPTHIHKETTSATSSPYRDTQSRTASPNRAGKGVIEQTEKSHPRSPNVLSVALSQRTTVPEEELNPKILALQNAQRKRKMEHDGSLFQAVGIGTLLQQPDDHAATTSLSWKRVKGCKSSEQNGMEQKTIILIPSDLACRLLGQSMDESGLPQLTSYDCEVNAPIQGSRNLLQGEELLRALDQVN
Heat shock factor protein 1 (Homo sapiens), sequence (Q00613 whole entry, looked up): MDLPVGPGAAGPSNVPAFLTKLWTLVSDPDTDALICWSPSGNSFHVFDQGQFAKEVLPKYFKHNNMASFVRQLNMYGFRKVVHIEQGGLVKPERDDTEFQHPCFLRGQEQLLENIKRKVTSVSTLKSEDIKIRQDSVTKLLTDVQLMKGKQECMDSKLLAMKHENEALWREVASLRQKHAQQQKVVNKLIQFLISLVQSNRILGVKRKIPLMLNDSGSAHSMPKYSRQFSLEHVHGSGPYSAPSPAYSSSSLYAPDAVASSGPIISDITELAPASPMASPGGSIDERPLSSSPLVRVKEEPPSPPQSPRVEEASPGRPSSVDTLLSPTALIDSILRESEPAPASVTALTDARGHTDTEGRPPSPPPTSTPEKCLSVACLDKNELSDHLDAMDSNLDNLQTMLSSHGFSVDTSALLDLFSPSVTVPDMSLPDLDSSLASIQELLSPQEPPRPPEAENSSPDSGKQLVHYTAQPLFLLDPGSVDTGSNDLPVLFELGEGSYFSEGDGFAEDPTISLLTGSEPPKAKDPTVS
Bile acid receptor (Homo sapiens), sequence (Q96RI1 whole entry, looked up): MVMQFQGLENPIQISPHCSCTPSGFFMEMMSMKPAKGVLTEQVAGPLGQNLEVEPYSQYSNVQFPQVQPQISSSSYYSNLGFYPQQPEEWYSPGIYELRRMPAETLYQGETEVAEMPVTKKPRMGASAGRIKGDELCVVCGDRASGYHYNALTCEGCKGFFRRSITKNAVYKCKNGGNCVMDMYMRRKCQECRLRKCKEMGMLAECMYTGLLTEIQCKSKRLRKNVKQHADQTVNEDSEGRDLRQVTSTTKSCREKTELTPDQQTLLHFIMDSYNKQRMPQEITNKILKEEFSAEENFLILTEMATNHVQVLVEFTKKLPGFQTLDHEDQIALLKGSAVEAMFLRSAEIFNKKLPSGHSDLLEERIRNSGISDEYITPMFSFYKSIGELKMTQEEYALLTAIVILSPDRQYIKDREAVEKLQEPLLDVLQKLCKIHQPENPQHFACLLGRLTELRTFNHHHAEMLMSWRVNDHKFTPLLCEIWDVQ
Hepatocyte nuclear factor 6 (Homo sapiens), sequence (Q9UBC0 whole entry, looked up, the tested form may be a part): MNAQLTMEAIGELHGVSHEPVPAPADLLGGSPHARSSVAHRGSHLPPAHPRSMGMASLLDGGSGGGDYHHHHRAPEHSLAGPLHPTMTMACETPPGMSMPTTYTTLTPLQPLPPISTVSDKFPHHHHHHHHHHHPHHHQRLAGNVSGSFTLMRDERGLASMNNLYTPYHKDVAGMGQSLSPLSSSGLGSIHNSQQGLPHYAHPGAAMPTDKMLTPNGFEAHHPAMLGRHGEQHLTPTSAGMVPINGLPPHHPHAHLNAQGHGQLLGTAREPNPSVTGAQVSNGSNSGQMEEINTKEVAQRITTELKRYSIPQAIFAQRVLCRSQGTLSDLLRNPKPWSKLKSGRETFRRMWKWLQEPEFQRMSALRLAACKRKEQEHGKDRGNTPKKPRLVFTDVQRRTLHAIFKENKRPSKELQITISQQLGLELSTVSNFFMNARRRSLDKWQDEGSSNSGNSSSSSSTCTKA
Hepatocyte nuclear factor 3-beta (Homo sapiens), sequence (Q9Y261 whole entry, looked up): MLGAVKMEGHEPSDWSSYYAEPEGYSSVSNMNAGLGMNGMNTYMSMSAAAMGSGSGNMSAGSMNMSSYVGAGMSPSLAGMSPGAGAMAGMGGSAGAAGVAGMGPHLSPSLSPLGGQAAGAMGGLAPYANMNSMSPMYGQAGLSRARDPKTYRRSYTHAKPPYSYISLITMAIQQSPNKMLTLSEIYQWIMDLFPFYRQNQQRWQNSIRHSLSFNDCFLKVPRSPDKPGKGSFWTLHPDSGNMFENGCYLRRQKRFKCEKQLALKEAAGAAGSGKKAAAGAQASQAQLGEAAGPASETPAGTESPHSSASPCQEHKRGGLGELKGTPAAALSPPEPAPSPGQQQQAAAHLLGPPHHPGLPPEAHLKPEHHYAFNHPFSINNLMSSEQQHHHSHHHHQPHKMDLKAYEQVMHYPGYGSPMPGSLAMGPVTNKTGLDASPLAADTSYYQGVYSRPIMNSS

Cc1nc(-c2ccccn2)ncc1C(=O)Nn1cc(C)c2cc(F)ccc21
inactive: [1] | [2] | [3] | [4] | [5] | [6] | [7] | [8] | [9] | [10] | [11] | [12] | [13] | [14] | [15] | [16] | [17] | [18] | [19]

C=CCc1cc(S(=O)(=O)c2ccc(O)c(CC=C)c2)ccc1O
active: [1] 55.6 µM | [3] 45.8 µM | [5] 1.12 µM | [11] 51.1 µM | [17] 54.7 µM | [18] 47 µM
inactive: [2] | [4] | [6] | [7] | [8] | [9] | [10] | [12] | [13] | [14] | [15] | [20] | [16] | [19]

OCc1c[nH]c2ccccc12
inactive: [1] | [2] | [3] | [4] | [6] | [7] | [8] | [9] | [10] | [11] | [13] | [14] | [15] | [16] | [19]
active: [5] 8.17 µM [middle of 5 runs] | [7] 1.72 µM and 512 nM and 1.85 µM | [13] 27.1 µM and 140 µM and 32.2 µM | [17] 176 µM [middle of 5 runs] | [19] 5.11 µM [middle of 4 runs]

O=S(=O)(O)CCC(F)(F)C(F)(F)C(F)(F)C(F)(F)C(F)(F)C(F)(F)F
inactive: [1] | [2] | [3] | [4] | [5] | [6] | [7] | [8] | [9] | [10] | [11] | [12] | [13] | [14] | [15] | [20] | [16] | [17] | [18] | [19]

NCC(F)(F)C(F)(F)C(F)(F)C(F)(F)F
inactive: [1] | [2] | [3] | [4] | [5] | [6] | [7] | [8] | [9] | [10] | [11] | [12] | [13] | [14] | [15] | [16] | [17] | [18] | [19]

S=P(N1CC1)(N1CC1)N1CC1
inactive: [1] | [2] | [3] | [4] | [5] | [6] | [7] | [8] | [9] | [10] | [11] | [12] | [13] | [14] | [15] | [16] | [18] | [19]

FC(F)=C(F)C(F)(F)C(F)(F)C(F)(F)C(F)(F)C(F)(F)C(F)(F)F
inactive: [1] | [2] | [3] | [4] | [5] | [6] | [7] | [8] | [9] | [10] | [11] | [12] | [13] | [14] | [15] | [16] | [18] | [19]

c1ccc2cc3ccccc3cc2c1
inactive: [1] | [2] | [3] | [4] | [5] | [6] | [7] | [8] | [9] | [10] | [11] | [12] | [13] | [14] | [15] | [20] | [16] | [18] | [19]

O=C(Cl)C(F)(F)C(F)(F)C(F)(F)C(=O)Cl
inactive: [1] | [2] | [3] | [4] | [5] | [6] | [7] | [8] | [9] | [10] | [11] | [12] | [13] | [14] | [15] | [20] | [16] | [18] | [19]

NC(=O)N(O)[C@@H]1COc2cc(OCc3ccccc3)ccc21
inactive: [1] | [2] | [3] | [4] | [5] | [6] | [7] | [8] | [9] | [10] | [11] | [12] | [13] | [14] | [15] | [16] | [18] | [19]

CC(C)CCCCCCOC(=O)C1CCCCC1C(=O)OCCCCCCC(C)C (stereo not drawn)
inactive: [1] | [2] | [3] | [4] | [5] | [6] | [7] | [8] | [9] | [10] | [11] | [12] | [13] | [14] | [15] | [16] | [18]

c1ccc2c(c1)-c1cccc3c1c-2cc1ccccc13
inactive: [1] | [2] | [3] | [4] | [5] | [6] | [7] | [8] | [9] | [10] | [12] | [13] | [14] | [15] | [20] | [16] | [17] | [18] | [19]
active: [5] 0.929 µM | [20] 4.67 µM

— PubChem BioAssay (EPA / NIEHS)
